Among the data in paper PMC8384837, “Expanding the binding specificity for RNA recognition by a PUF domain” are binding signal values, retold here.

What all share (assay): yeast three-hybrid, YBZ-1, SC-Leu-His + 0.5 mM 3-AT, 4 days
What all share (conditions): tags: N-Gal4 AD-HA kept; label: inside an RPR1-promoter hybrid RNA with tandem MS2 sites; ssRNA

Test [1] concerns the target PUM1 PUF domain R5-LHV (Homo sapiens, UniProt Q14671 828-1176, C1007L;R1008H;Q1011V). The method in brief: (§1)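 A centromeric plasmid in strain YBZ-1 co-expressed Pumilio-1 PUF domain libraries, randomized at the three base-contacting residues of each repeat, with matching RNA elements; the strain carries a LexA–MS2 coat fusion and a HIS3 reporter. After four days on SC-Leu (input) or SC-Leu-His + 0.5 mM 3-AT (selection), the repeat regions were PCR-amplified and Illumina-sequenced. The interaction score is the log change in variant frequency from input to selection, using log2 and a pseudocount of 1 where absent.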

For test [2], the target named is PUM1 PUF domain R5-PRC (Homo sapiens, UniProt Q14671 828-1176, C1007P;Q1011C). The method in brief: as §1
Test [3] concerns the target PUM1 PUF domain R3-IRV (Homo sapiens, UniProt Q14671 828-1176, C935I;Q939V). The method in brief: as §1
Test [4] addresses T1, PUM1 PUF domain R6-AFQ (Homo sapiens, UniProt Q14671 828-1176, N1043A;Y1044F).
T1 sequence: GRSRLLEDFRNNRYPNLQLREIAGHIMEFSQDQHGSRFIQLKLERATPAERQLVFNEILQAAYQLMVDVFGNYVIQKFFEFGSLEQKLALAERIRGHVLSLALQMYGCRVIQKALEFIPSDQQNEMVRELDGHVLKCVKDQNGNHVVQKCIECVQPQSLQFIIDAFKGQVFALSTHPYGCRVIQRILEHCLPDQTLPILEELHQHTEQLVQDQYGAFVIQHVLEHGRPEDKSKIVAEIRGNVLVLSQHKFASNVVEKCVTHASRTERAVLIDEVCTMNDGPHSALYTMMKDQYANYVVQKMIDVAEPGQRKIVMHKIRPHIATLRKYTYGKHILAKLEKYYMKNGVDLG
An outline of the steps: as §1

The target of test [5] is PUM1 PUF domain R3-IWL (Homo sapiens, UniProt Q14671 828-1176, C935I;R936W;Q939L). An outline of the steps:
as §1

Test [6] addresses PUM1 PUF domain R8-RYG (Homo sapiens, UniProt Q14671 828-1176, N1122R;Q1126G). An outline of the steps:
as §1

Test [7] deals with PUM1 PUF domain R4-GHP (Homo sapiens, UniProt Q14671 828-1176, N971G;Q975P). An outline of the steps: as §1
Test [8] deals with PUM1 PUF domain R3-SSE (Homo sapiens, UniProt Q14671 828-1176, C935S;R936S;Q939E). An outline of the steps:
as §1

Test [9] addresses PUM1 PUF domain R5-RGR (Homo sapiens, UniProt Q14671 828-1176, C1007R;R1008G;Q1011R). The method in brief: as §1
The target of test [10] is PUM1 PUF domain R5-KRR (Homo sapiens, UniProt Q14671 828-1176, C1007K;Q1011R). An outline of the steps:
as §1

The target of test [11] is PUM1 PUF domain R5-RMS (Homo sapiens, UniProt Q14671 828-1176, C1007R;R1008M;Q1011S). An outline of the steps:
as §1

For test [12], the target named is PUM1 PUF domain R3-FRG (Homo sapiens, UniProt Q14671 828-1176, C935F;Q939G). An outline of the steps: as §1
Test [13] deals with T2, PUM1 PUF domain R6-CFE (Homo sapiens, UniProt Q14671 828-1176, N1043C;Y1044F;Q1047E).
T2 sequence: T1 sequence with A216C, Q220E
An outline of the steps: as §1

Test [14] deals with PUM1 PUF domain R1-QRS (Homo sapiens, UniProt Q14671 828-1176, S863Q;Q867S). An outline of the steps:
as §1

In test [15] the target is PUM1 PUF domain R5-HFF (Homo sapiens, UniProt Q14671 828-1176, C1007H;R1008F;Q1011F). The method in brief:
as §1

Test [16] deals with PUM1 PUF domain R5-QGC (Homo sapiens, UniProt Q14671 828-1176, C1007Q;R1008G;Q1011C). The method in brief: as §1
The target of test [17] is PUM1 PUF domain R7-RPM (Homo sapiens, UniProt Q14671 828-1176, S1079R;N1080P;E1083M). An outline of the steps:
as §1

Test [18] addresses PUM1 PUF domain R4-NRA (Homo sapiens, UniProt Q14671 828-1176, H972R;Q975A). An outline of the steps:
as §1

Residue numbers refer to the chain shown, from its start.

Regarding “GGCUAGAACUAGUGGAUCCCCCGGCGCCCGGCGGCUCGAGCCCGGGUAAGUGUAAAUAGUCUGCAUGCCGCCGGGCGCCAUGCCUGCAGGUCGACUCUAGAAAACAUG”, the binding signal in test [1] was 3.57 log2 enrichment (interaction score); in test [2], 4.13 log2 enrichment (interaction score); in test [3], 2.93 log2 enrichment (interaction score); in test [4], 3.75 log2 enrichment (interaction score); in test [5], 4.86 log2 enrichment (interaction score); in [6] it was 5.75 log2 enrichment (interaction score). Besides, the binding signal in test [7] is 5.41 log2 enrichment (interaction score); in test [8] it was 0.23 log2 enrichment (interaction score).
With “GGCUAGAACUAGUGGAUCCCCCGGCGCCCGGCGGCUCGAGCCCGGGUAAGUGUCAAUAGUCUGCAUGCCGCCGGGCGCCAUGCCUGCAGGUCGACUCUAGAAAACAUG”, the binding signal is 1.43 log2 enrichment (interaction score) in test [1], 3.52 log2 enrichment (interaction score) in [9], 3.6 log2 enrichment (interaction score) in [10] and 3.6 log2 enrichment (interaction score) in [11].
On to “GGCUAGAACUAGUGGAUCCCCCGGCGCCCGGCGGCUCGAGCCCGGGUAAGUGUAAGUAGUCUGCAUGCCGCCGGGCGCCAUGCCUGCAGGUCGACUCUAGAAAACAUG”, for which the binding signal in [12] is 5.59 log2 enrichment (interaction score); in [3] it was 1.69 log2 enrichment (interaction score); in [5], 2.77 log2 enrichment (interaction score); in test [8], 6.26 log2 enrichment (interaction score).
On to “GGCUAGAACUAGUGGAUCCCCCGGCGCCCGGCGGCUCGAGCCCGGGUAAGUGGAAAUAGUCUGCAUGCCGCCGGGCGCCAUGCCUGCAGGUCGACUCUAGAAAACAUG”, for which the binding signal in test [13] was 2.88 log2 enrichment (interaction score).
On the same count and under the same terms, as for “GGCUAGAACUAGUGGAUCCCCCGGCGCCCGGCGGCUCGAGCCCGGGUAAGUGAAAAUAGUCUGCAUGCCGCCGGGCGCCAUGCCUGCAGGUCGACUCUAGAAAACAUG”, the figure is 6.12 log2 enrichment (interaction score).
For “GGCUAGAACUAGUGGAUCCCCCGGCGCCCGGCGGCUCGAGCCCGGGUAAGUGUAAAUUGUCUGCAUGCCGCCGGGCGCCAUGCCUGCAGGUCGACUCUAGAAAACAUG”, in [14], the binding signal was 2.7 log2 enrichment (interaction score).
“GGCUAGAACUAGUGGAUCCCCCGGCGCCCGGCGGCUCGAGCCCGGGUAAGUGUUAAUAGUCUGCAUGCCGCCGGGCGCCAUGCCUGCAGGUCGACUCUAGAAAACAUG”: the binding signal in test [9] was 3.07 log2 enrichment (interaction score); in [11] it was 2.79 log2 enrichment (interaction score); in [15], 3.86 log2 enrichment (interaction score); in test [16], 2.19 log2 enrichment (interaction score).
On to “GGCUAGAACUAGUGGAUCCCCCGGCGCCCGGCGGCUCGAGCCCGGGUAAGUUUAAAUAGUCUGCAUGCCGCCGGGCGCCAUGCCUGCAGGUCGACUCUAGAAAACAUG”, for which, in [17], the binding signal is 3.18 log2 enrichment (interaction score).
Turning to “GGCUAGAACUAGUGGAUCCCCCGGCGCCCGGCGGCUCGAGCCCGGGUAAGUCUAAAUAGUCUGCAUGCCGCCGGGCGCCAUGCCUGCAGGUCGACUCUAGAAAACAUG”, the binding signal in [17] was 0.93 log2 enrichment (interaction score).
On to “GGCUAGAACUAGUGGAUCCCCCGGCGCCCGGCGGCUCGAGCCCGGGUAAGUGUAUAUAGUCUGCAUGCCGCCGGGCGCCAUGCCUGCAGGUCGACUCUAGAAAACAUG”, for which the binding signal in [18] is 2.48 log2 enrichment (interaction score).
As for “GGCUAGAACUAGUGGAUCCCCCGGCGCCCGGCGGCUCGAGCCCGGGUAAGCGUAAAUAGUCUGCAUGCCGCCGGGCGCCAUGCCUGCAGGUCGACUCUAGAAAACAUG”, the binding signal in test [6] was 5.66 log2 enrichment (interaction score).
Consider “GGCUAGAACUAGUGGAUCCCCCGGCGCCCGGCGGCUCGAGCCCGGGUAAGUGUACAUAGUCUGCAUGCCGCCGGGCGCCAUGCCUGCAGGUCGACUCUAGAAAACAUG”, for which the binding signal in test [7] was 5.4 log2 enrichment (interaction score).
